Measured values: PubChem BioAssay (NCI)
About 83,000 compounds went through this panel and 20% of them were active in at least one assay; those are over-represented in the sample as a whole.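 How to read the values: 0–100, growth inhibition (40 = 60% inhibited); 0, no net growth; -100 to 0, cell death (-40 = 40% of starting cells died; -100 = all dead).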 Active and inactive are the calls of the source. How the source made its calls: active means growth percent below 10; inactive means the rest.

Test system: HL-60(TB) leukemia
Assay: NCI-60 one-dose screen, 48 h (100 = growth as untreated, 0 = no growth, -100 = all killed)
Conditions: 10 µM unless noted

Compound	growth
COc1ccc(/C(C)=C(\c2ccc(Cl)cc2)c2ccc(OCCN3CCCCCC3)cc2)cc1F	-15.4% (active)
COc1cc(C(=O)Oc2ccccc2OC(=O)c2cc(OC)c(OC)c(OC)c2)cc(OC)c1OC	110% (inactive)
N[C@H]1CCC[C@@H]1NCCCCN1C(=O)c2cccc3cc([N+](=O)[O-])cc(c23)C1=O	29.4% (inactive)
O=[N+]([O-])c1ccccc1CN1CCCCC1	101% (inactive)
COc1ccc(NC(=O)c2sc3nc(C)c(C(O)c4ccc(OC)cc4)cc3c2N)cc1 (stereo not given)	-59.5% (active)
C[Se]C(=O)CC1=C2C=C(F)C=CC2/C(=C\c2ccc(S(C)=O)cc2)C1C (stereo not given)	-40% (active)
CCc1ccc(-c2ccc(-n3nc(C)c4c(N)nc(Cc5ccccc5)nc43)cc2)cc1	65% (inactive)
Cc1ccc(-c2nc(/C=C3/C(=O)N(C)c4ccc(F)cc43)c3ccccn23)cc1	102% (inactive)
CCOc1ccccc1C(=O)/C=C/c1cc2ccccc2[nH]c1=O	-7.94% (active)
Cc1nn(-c2ccccc2)c2nc3c(c(-c4ccc(Cl)cc4)c12)CNC1(CCSCC1)N3	72.9% (inactive)
